Screening data (PubChem BioAssay)
Vaccinia mCherry: qHTS for Stage-Specific Inhibitors of Vaccinia Orthopoxvirus: mCherry Reporter Primary qHTS | Vaccinia virus mCherry reporter infection, fluorescence | Potency, µM (series often up to 36.5 µM), for inactives: top-dose activity change, negative = inhibition, actives largely listed as inhibitors | 310,000 compounds, 0.63% hits | AID 720579, 2013; calls by dose curve; tested in A549 cells; also: potency is read from the fitted curve at half-maximal effect; % is scaled to controls: 0 for no effect and ±100 for the full control effect; nearly all actives have a fitted effect of over 35% in size
Marburg entry inh: qHTS for inhibitors of binding or entry into cells for Marburg Virus; AID 540276, 2011; Marburg virus pseudotyped entry inhibition, cell reporter; Potency, µM (titrated, usually from 37.8 µM), for the others: at the highest dose activity change, negative = inhibition, actives largely listed as inhibitors; 300,000 compounds, 1.8% hits; calls by dose curve; tested in HEK293 cells; also: potency is read from the fitted curve at half-maximal effect; % is scaled to controls: 0 for no effect and ±100 for the full control effect
VACV Venus inh: qHTS for Stage-Specific Inhibitors of Vaccinia Orthopoxvirus: Venus Reporter Primary qHTS; 330,000 compounds, 0.46% hits; AID 720580, 2013; Potency, µM (series often up to 36.5 µM), for inactives: top-dose activity change, negative = inhibition, most hits filed as inhibitors; Vaccinia virus Venus reporter expression, fluorescence; calls by dose curve; tested in A549 cells; also: potency is read from the fitted curve at half-maximal effect; % is scaled to controls: 0 for no effect and ±100 for the full control effect; nearly all actives have a fitted effect of over 30% in size
CHX counter: Cycloheximide Counterscreen for Small Molecule Inhibitors of Shiga Toxin; cell reporter, cycloheximide protein synthesis inhibition counterscreen; max response, %; 300,000 compounds, 12% hits; AID 2314, 2010; in the data active = max response mostly above about 13%, no sharp cut-off; inactive = mostly below about 14%; also: read at 38.3 µM for the half of the compounds with a filed dose; 0% is about no effect
Shiga inhibitor: A qHTS for Small Molecule Inhibitors of Shiga Toxin. Vero cells, Shiga toxin protein synthesis inhibition reporter. inhibition, % at 38.7 µM. 290,000 compounds, 9.2% hits; in the data active = inhibition mostly above about 28%, no sharp cut-off; inactive = mostly below about 43%; also: 0% is about no effect
Lassa entry inh: qHTS for Inhibitors of binding or entry into cells for Lassa Virus; Potency, µM (highest dose often 37.9 µM), for the others: top-dose activity change, negative = inhibition, hits mostly inhibitors; Lassa virus pseudotype entry inhibition, cell reporter; 300,000 compounds, 1.2% hits; calls by dose curve; tested in HEK293 cells; also: potency is read from the fitted curve at half-maximal effect; % is scaled to controls: 0 for no effect and ±100 for the full control effect; nearly all actives have a fitted effect of over 50% in size
* = called active by the depositor; i = inactive; ? = inconclusive; · = no result given; ! = a repeat was not active; [ ] = dose if it differs, or a comment. Shown is part of a subset that was picked to be rich in hits.

SMILES | Vaccinia mCherry | Marburg entry inh | VACV Venus inh | CHX counter | Shiga inhibitor | Lassa entry inh
O=c1oc2ccccc2cc1-c1csc(NN=C2CCCC2)n1 | i | ? | -10.8% | 14.2* | 14.9 | ?
C=CCN(CC=C)C(=O)c1ccccc1NC(=O)c1ccccc1C | · | -7.0% | -7.9% | -2.8 | -11.6 | -1.2%
CCCc1nn(C)c(C(=O)Nc2cccc(Cl)c2)c1Cl | -4.2% | -2.7% | -12.6% | 50.5* | 66.5* | 1.2%
COC(=O)c1ccc2c(=O)n(CCCCCC(=O)N3CCN(c4cc(Cl)ccc4C)CC3)c(=O)[nH]c2c1 | -11.5% | · | -9.0% | · | · | ?
CCN1CCN(C(=O)C2(NC(=O)Nc3ccccc3Cl)CCCCC2)CC1 | -27.0% | -4.4% | -19.2% | -2.4 | 5.6 | 2.5%
O=C(NC12CC3CC(CC(C3)C1)C2)c1ccc(-c2ccc(Cl)cc2)o1 | -20.6% | ? | -21.1% | 85.2* | 128.6* | ?
Cc1ccc(-c2nc(-c3ccccc3)no2)cc1 | -16.6% | ? | -6.1% | 37.7* | 64.1* | ?
COc1ccccc1-c1noc(-c2ccccc2C(=O)NCC2CCCO2)n1 (configuration not stated) | · | · | · | 16.1* | -0.9 | ·
CCOC(=O)C(NC(C)=O)C(=O)Nc1ccc(C)cc1C (configuration not stated) | i | ? | -11.5% | -3.0 | 17.6 | -3.3%
COc1ccc(C)cc1S(=O)(=O)N(CC(=O)NCc1ccc(Cl)cc1)Cc1ccccc1 | -18.1% | 23.1µM* | ? | -2.8 | -15.4 | -25.3%[14.3 µM]
C/C(Cn1nnc([N+](=O)[O-])n1)=N\NC(=O)c1ccccc1Cl | ? | ? | ? | 22.3* | 27.3 | -29.9%
COc1ccc(-c2nnc(SCCC(=O)O)n2-c2ccccc2)cc1 | · | 1.0% | · | 6.4 | -4.0 | -16.8%
O=C(Nc1ncc([N+](=O)[O-])s1)c1cccs1 | -4.1% | · | -16.4% | 36.7* | 26.6* | ·
CCCCOc1ccc(-c2nc(SCC(N)=O)n[nH]2)cc1 | · | 2.5% | · | 33.7* | 47.7 | ?
c1ccc2c(c1)Cc1cc3ccccc3nc1-2 | -16.9% | ? | 3.6% | 25.8* | 62.1* | ?
CC(C)c1ccc(NCCC(=O)c2cccs2)cc1 | -12.3% | ? | -4.8% | 59.6* | 140.2* | 22.2%
O=C1CC(C(=O)N2CCC3(CC2)OCCO3)CN1CCc1ccccc1 (configuration not stated) | · | -6.0% | 3.4% | -2.2 | -13.6 | 1.7%
COc1ccc(C(=O)NCCc2c[nH]c3ccccc23)cc1[N+](=O)[O-] | -2.4% | 10.8% | -16.9% | 7.4* | 3.1 | -7.5%
CC1=C(CO)C(=O)OC([C@@H](C)C2CC[C@H]3C4C[C@H]5O[C@]56[C@@H](O)C=CC(=O)[C@]6(C)C4CC[C@]23C)C1 (some centres not stated) | 10µM* | · | ? | -8.7 | -8.6 | ·
CC(=O)c1ccc(Nc2nc(=O)c3cccnc3s2)cc1 | ? | ? | -25.1% | 39.2* | 70.0* | ?
CCOc1ccc2nc(NC(=O)CSc3ccccc3)sc2c1 | i[1.46 µM] | -27.8% | ? | 18.4* | 69.0 | ?
NC(Cc1ccc(Cl)cc1)c1csc(Nc2ccccn2)n1 (configuration not stated) | -20.6% | · | ? | · | · | ·
COc1ccccc1Cc1nc2ccccc2nc1SCC(=O)Nc1cc(Cl)ccc1OC | -9.4% | · | -5.0% | · | · | 18.7%[46.1 µM]
COc1ccc(CCN(C)C(=O)CSc2nnc(-c3ccco3)o2)cc1OC | -27.7% | -2.1% | -6.5% | 14.5 | -38.2 | 2.4%
N#C/C(=C/c1ccc(O)c([N+](=O)[O-])c1)C(=O)Nc1ccccc1 | -10.5% | 2.51µM* | -25.7% | 26.5* | 50.6* | -6.8%[46.1 µM]
SMILES | Vaccinia mCherry | Marburg entry inh | VACV Venus inh | CHX counter | Shiga inhibitor | Lassa entry inh
COc1ccc(/C=N/NC(=O)c2ccc(COc3ccccc3Cl)o2)cc1 | -11.6% | -24.9% | -22.3% | 14.7 | 21.8 | -26.8%
CCOC(=O)CCCCCC(=O)Nc1ccc2c(c1)CC(=O)N([C@H](C)CO)C[C@@H](C)[C@H](CN(C)Cc1ccc3c(c1)OCO3)O2 | i | · | -20.0% | · | · | ·
O=C(NC(=S)Nc1ccccc1[N+](=O)[O-])c1ccco1 | -1.2% | 14.4%[46.1 µM] | -11.2% | 22.3* | 62.9 | ?
C/C(CC(=O)Nc1ccc([N+](=O)[O-])cc1)=N/NC(=O)C1CC12CCC2 (configuration not stated) | -15.3% | 10.6%[46.1 µM] | -7.9% | -0.2 | -18.5 | 7.8%
Cc1ccc(Cl)cc1N1CCN(CCCNC(=O)c2nnc(Cc3cccc(Cl)c3)o2)CC1 | -26.9%[7.34 µM] | ? | -21.1%[7.34 µM] | -4.9 | -2.8 | ?
c1ccc(-c2sc3ccccc3c2-c2ccc(OCCN3CCCC3)cc2)cc1 | ? | · | 14.1µM* | · | · | ·
CSc1ccc(/C=C/C(=O)c2ccc(NC(C)=O)cc2)cc1 | · | -0.6% | -9.5% | 32.9* | 59.5* | -3.6%
COc1ccc(C(=O)c2ccc(N(C)C)cc2)c(OC)c1 | · | ? | · | 13.6 | 57.0 | -28.3%
COc1cc(OC)cc(C(=O)Nc2cc(-c3nc4cccnc4s3)ccc2C)c1 | ? | · | ? | · | · | 3.2%[46.1 µM]
O=C(c1cc(COc2ccc(F)cc2Cl)on1)N1CCCCCC1 | · | · | · | 52.8* | 89.1* | ·
Cc1cccc(NC(=O)CN2C(=O)N/C(=C/c3ccc(-c4cccc(C(=O)O)c4C)o3)C2=O)c1 | i | -0.6%[46.1 µM] | -1.7% | 26.5* | 44.9* | 3.4%[46.1 µM]
CCOC(=O)Nc1sc2c(c1C#N)CCC(C)C2 (configuration not stated) | · | ? | -15.2% | 46.4* | 91.4* | 10.3%
COc1cccc2nccc(/C=C/c3ccc(N(C)C)cc3)c12 | -19.0% | · | 44.3% | · | · | ·
Cc1nc(NC(=O)c2ccc(Br)o2)sc1C | -1.6% | -2.7% | -1.5% | 44.8* | 62.9* | -29.3%
Brc1cccc(-c2nc(-c3ccncc3)no2)c1 | · | ? | 3.2% | 11.4 | 12.1 | 8.5%
COc1cccc(CNC(=O)C2CCN(S(=O)(=O)c3cccc4nonc34)CC2)c1 | ? | -2.1%[46.1 µM] | -21.3% | 4.0 | 6.5 | 16.0%
OCc1cn(-c2ccccc2)nc1-c1ccc2c(c1)OCCO2 | ? | ? | ? | 45.0* | 101.1* | ?
Cc1cc(C)cc(NC(=O)CCn2cnc3ccccc3c2=O)c1 | i | · | -3.4% | · | · | -0.9%[46.1 µM]
COc1ccccc1OCCNC(=O)c1ccc2c(c1)CCC2 | -13.2% | ? | -3.7% | 23.6* | 64.5* | 28.4%
O=C(COC(=O)c1cc([N+](=O)[O-])ccc1Cl)NC1CCCC1 | · | · | · | -3.4 | -5.3 | ·
Cc1nc2ccccc2c(=O)n1-c1ccc([N+](=O)[O-])cc1 | 13.3% | ? | 3.1% | 41.6* | 63.9* | ?
CCC(=O)c1ccc(OC(=O)N2CCOCC2)cc1 | · | · | · | 22.5* | 33.1* | ·
Cc1ccc(C(=O)Nc2nc(C)c(C)s2)o1 | -16.9% | ? | -13.1% | 35.5* | 62.2* | ?
CCC(C)c1ccc(NC(=O)c2cccnc2)cc1 (configuration not stated) | · | 15.4% | · | 43.3* | 59.3* | ?
COc1cccc(Cc2nc3cccnc3n2C2CCN(Cc3ccc(C)s3)CC2)c1 | -11.9% | · | -6.4% | · | · | ·
